Only some compounds are listed: those with a hit (about 2.5% of all), similar ones and a draw of the others.
GRK2 inh: human GRK2 inhibition via aptamer displacement; inhibition of aptamer binding, % at 10 µM; P25098; 0.59% of 330,000 active; bead flow cytometry, FAM-aptamer displacement from GRK2;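 active = inhibition of aptamer binding above 40%, roughly 3 SD of noise, on plates passing a quality check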;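 note: median bead fluorescence of bound FAM aptamer so fluorescent compounds give negative values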
Target sequence (P25098 whole entry, looked up): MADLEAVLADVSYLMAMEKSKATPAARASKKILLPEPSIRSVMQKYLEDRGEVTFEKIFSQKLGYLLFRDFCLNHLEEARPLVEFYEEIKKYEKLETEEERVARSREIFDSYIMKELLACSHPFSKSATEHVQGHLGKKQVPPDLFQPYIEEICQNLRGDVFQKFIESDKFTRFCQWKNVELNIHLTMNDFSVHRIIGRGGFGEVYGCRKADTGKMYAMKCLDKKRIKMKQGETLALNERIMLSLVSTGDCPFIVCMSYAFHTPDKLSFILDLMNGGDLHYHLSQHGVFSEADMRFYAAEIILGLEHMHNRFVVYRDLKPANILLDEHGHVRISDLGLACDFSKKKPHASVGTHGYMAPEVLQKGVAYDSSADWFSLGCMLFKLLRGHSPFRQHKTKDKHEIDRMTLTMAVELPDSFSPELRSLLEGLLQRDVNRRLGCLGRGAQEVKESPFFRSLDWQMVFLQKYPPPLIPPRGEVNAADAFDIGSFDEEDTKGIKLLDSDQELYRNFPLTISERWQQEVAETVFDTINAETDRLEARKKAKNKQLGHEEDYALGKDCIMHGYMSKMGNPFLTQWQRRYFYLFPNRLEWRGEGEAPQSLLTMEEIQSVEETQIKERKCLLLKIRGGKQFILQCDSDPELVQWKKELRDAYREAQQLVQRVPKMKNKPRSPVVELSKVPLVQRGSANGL
MEKK2mut PB1 HTS: signal of MEK5 binding to mutant human MEKK2 PB1 domain; 0.35% of 290,000 active; percent response, % at 10 µM; bead flow cytometry, Alexa488-MEK5 binding to MEKK2 mutant; in the data active = percent response above about 24%, passing the limit was not always enough
MEKK3 PB1 HTS: MEKK3-MEK5 PB1 interaction, increase or decrease | binding response (% of control), % at 10 µM | AID 1529 | 1.4% of 290,000 active | bead-based flow cytometry, Alexa488-MEK5 binding to MEKK3; actives lie on both sides; 0 = blocked by unlabeled MEK5, 100 = vehicle;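 active = binding response more than 3 SD above or below the average of its plate-row segment, actives on both sides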;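 note: Alexa488 bead fluorescence after subtracting the streptavidin-only scavenger bead signal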
MEKK2 WT-MEK5: raises or lowers MEK5 binding to wildtype human MEKK2 PB1 domain; bead flow cytometry, Alexa488-MEK5 binding to MEKK2 WT; actives lie on both sides; binding response (% of control), % at 10 µM; 1.1% of 290,000 active; AID 1531; in the data active = binding response below about 67% or above about 130%
MEKK2wt confirm: raises or lowers MEK5 binding to wildtype human MEKK2, retest. shares compounds with MEKK3 PB1 HTS. bead flow cytometry, Alexa488-MEK5 binding to MEKK2 WT; actives lie on both sides. binding response (% of control), % at 10 µM. 2.4% of 5,900 active. AID 1892; in the data active = binding response below about 16% or above about 210%; inactive = in between
MEKK2mut-MEK5: signal of MEK5 binding to mutant human MEKK2, retest. shares compounds with MEKK3 PB1 HTS. bead flow cytometry, Alexa488-MEK5 binding to MEKK2 mutant. 2% of 5,900 active. percent response, % at 10 µM; in the data active = percent response mostly above about 71%, no sharp cut-off; inactive = mostly below about 38%;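 note: higher means compound restores mutant binding toward wildtype level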
MEKK3 confirm: MEKK3-MEK5 PB1 inhibition, single concentration confirmation | shares compounds with MEKK3 PB1 HTS | bead flow cytometry, Alexa488-MEK5 binding to MEKK3; stronger effect = lower value | binding response (% of control), % at 10 µM | 1.8% of 5,900 active | AID 1894;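 active = binding response below 72% of control, or above a set upper limit, though filed actives all read lower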;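 note: 100% = DMSO only wells and 0% = binding blocked by excess unlabeled MEK5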
* = called active by the depositor; / = no result shown; [ ] = dose if it differs, or a comment.

SMILES	GRK2 inh	MEKK2mut PB1 HTS	MEKK3 PB1 HTS	MEKK2 WT-MEK5	MEKK2wt confirm	MEKK2mut-MEK5	MEKK3 confirm
CCOC(=O)C(NC(=O)c1ccccc1Cl)(Nc1ccc(C)c(C)c1)C(F)(F)F (stereo not drawn)	1	-1	120	102	/	/	/
Cc1ccc(NC(=O)CSc2nc3nc(C)cc(C)c3c(=O)[nH]2)cc1	2	-42	0.0*[inhibitor]	-1.0*[inhibitor]	108	5	107
CC1(C)Cc2c(c(-c3ccco3)nc3sc4c(NCC5CCCO5)ncnc4c23)CO1 (stereo not drawn)	0	0	143*	102	104	8	102
O=C(NC1CCCCC1)C(c1cccnc1)N(C(=O)c1csnn1)c1ccccc1F (stereo not drawn)	3	1	103	102	/	/	/
CC1CN(CCCCOc2ccc(Cl)c3ccccc23)CC(C)O1 (stereo not drawn)	0	10	113	162*	150	22	105
CN(C)CCCN(C(=O)COc1ccccc1)c1nc2c(F)cccc2s1	0	0	109	124	/	/	/
COC(=O)CN1C(=O)COc2ccc(S(=O)(=O)N3CCCCCC3)cc21	0	0	99	99	/	/	/
CC1(C)CC[C@]2(C(=O)O)CC[C@]3(C)C(=CC[C@@H]4[C@@]5(C)CC[C@H](O)C(C)(C)[C@@H]5CC[C@]43C)[C@@H]2C1	3	1	125	150*	101	1	101
C(#Cc1ccccc1)C[N+]1(CC#Cc2cccc3ccccc23)CCOCC1	/	1	103	154*	145	24	104
CCc1ccc(OCC2c3cc(OC)c(OC)cc3CCN2C(=S)NC)cc1 (stereo not drawn)	0	0	134*	117	102	7	102
COc1cc(C(=O)N/N=C/c2ccc(OC(=O)c3ccccc3)c(OC)c2)ccc1O	1	-6	97	94	/	/	/
COC(=O)CC1Oc2ccc(C)cc2NC1=O (stereo not drawn)	0	-17	16*[inhibitor]	19*[inhibitor]	105	0	100
CCCCN1C(=O)/C(=C/C=C2\N(C)c3ccccc3C2(C)C)SC1=S	0	156*	67	130	36	-58*[inhibitor]	41*
CCC1CCc2c([nH]c3ccccc3c2=O)O1 (stereo not drawn)	3	2	147*	110	99	5	103
CN(Cc1ccccn1)Cc1cn(Cc2ccccc2)nc1-c1ccc2c(c1)OCO2	0	42	107	196*	106	4	101
CCC(CC)NC(=O)CSc1ccc(S(=O)(=O)N2CCOCC2)cn1	0	/	/	/	/	/	/
CC1(NC(=O)c2cc(Cl)nc3ccccc23)CCS(=O)(=O)C1 (stereo not drawn)	3	/	/	/	/	/	/
CCOC(=O)C1CCN(C(=O)CSc2ccc(Br)cc2)CC1	0	3	101	98	/	/	/
Cc1cc(C)n2ncc(/C(N)=N/OC(=O)Nc3ccc(Cl)cc3)c2n1	0	9	104	102	/	/	/
Cc1ccc(S(=O)(=O)N2CCN(C(C)CC(=O)O)CC2)cc1 (stereo not drawn)	2	2	3.0*[inhibitor]	3.0*[inhibitor]	99	-1	101
CCN(C(=O)CSc1nnc(-c2ccc(F)cc2)n1C)C1CCS(=O)(=O)C1 (stereo not drawn)	0	/	/	/	/	/	/
CSc1ccccc1C(=O)Nc1cccc([N+](=O)[O-])c1	2	4	104	104	/	/	/
CC1(C)CC(N=Cc2c(O)n(Cc3ccc4c(c3)OCO4)c(=O)c3ccccc23)CC(C)(C)N1	0	16	99	149*	160	24	106
CCOC(=O)C1CCCCN1Cc1cccc(F)c1 (stereo not drawn)	2	-1	102	100	/	/	/
CS(=O)(=O)N1N=C(c2ccc(Cl)cc2)CC1c1cccs1 (stereo not drawn)	0	1	101	100	/	/	/
SMILES	GRK2 inh	MEKK2mut PB1 HTS	MEKK3 PB1 HTS	MEKK2 WT-MEK5	MEKK2wt confirm	MEKK2mut-MEK5	MEKK3 confirm
CCOc1cc(/C=C2\COc3ccccc3C2=O)cc(Br)c1OCC(=O)N(C)C	9	6	98	105	/	/	/
CCN(CCNC(=O)C1CCN(S(=O)(=O)c2c(C)noc2C)CC1)c1ccccc1	0	5	102	101	/	/	/
CCN(Cc1ccncc1)C(=O)CCc1nnc(CCc2ccccc2OC)o1	1	-8	70*[inhibitor]	80	99	-6	101
CCS(=O)(=O)C(C)(CCl)C(=O)Nc1ccc(C(=O)OC)cc1 (stereo not drawn)	0	-13	95	93	/	/	/
CN(C)CCN1C(=O)c2oc3ccccc3c(=O)c2C1c1ccc(F)cc1 (stereo not drawn)	1	-26	2.0*[inhibitor]	-1.0*[inhibitor]	110	14	105
Cc1[nH]c2c(ccc3ccccc32)c1C1C(CCN)C1(C)C (stereo not drawn)	0	37	107	208*	166	41	108
[O-][n+]1c2ccccc2c2n1CCCN=C2c1ccc(Cl)cc1	0	/	/	/	/	/	/
CC(C)[C@H](NC(=O)OCc1ccccc1)C(=O)OCC(=O)Nc1ccc(N2CCOCC2)cc1	0	/	/	/	/	/	/
CCN1CCN(c2cc(C)c3cc(NC(=O)c4ccc(OC)c(OC)c4)ccc3n2)CC1	0	30*	105	130	126	13	102
Clc1cccc(N/N=C(\Cc2nc3ccccc3[nH]2)c2ccccc2)c1	0	5	138*	138*	120	6	105
CC(C)COc1ccc(CN=C(N)N=C(N)N)cc1Cl	0	25	106	139*	112	1	89
O=C(Nc1cc(Cl)cc(Cl)c1)c1cccc(OC(F)F)c1	2	39	109	172*	106	5	104
Brc1ccc(-n2c(SCc3nc4ccccc4[nH]3)nnc2-c2ccncc2)cc1	0	0	150*	108	102	2	100
O=C(CC1C(=O)NCCN1Cc1ccccn1)NCCc1ccccc1F (stereo not drawn)	5	12	109	115	/	/	/
Cn1ccnc1C(OC(=O)c1ccc(Cl)cc1)C(F)(F)F (stereo not drawn)	0	3	96	99	/	/	/
O=C(CCCN1C(=O)/C(=C\c2cccs2)SC1=S)Nc1ccc(O)cc1C(=O)O	0	1	104	103	/	/	/
CCC1(c2ccccc2)NC(=O)N(CC(=O)Nc2ccc(N3CCOCC3)cc2)C1=O (stereo not drawn)	0	/	/	/	/	/	/
Cc1nn(C)c(C)c1S(=O)(=O)N(CC(=O)NCCCN1CCC(C)CC1)c1ccc(C(C)C)cc1	2	-12	99	101	/	/	/
CCc1ccc(C2=NN(CCC(=O)NC3CC3)C(=O)CC2)cc1	7	0	144*	106	98	-12	101
COc1ccccc1NS(=O)(=O)c1cc(NC(=O)CCC(=O)c2cccs2)ccc1Cl	3	0	147*	108	99	-6	97
CC(=O)C1=C(O)C(=O)N(Cc2ccccc2)C1c1ccc([N+](=O)[O-])cc1 (stereo not drawn)	5	2	107	109	/	/	/
